These results are taken from PubChem BioAssay.

A short description of test [1]: antimalarial activity against Dd2 strain (AID 2302;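 active = growth inhibition above 50% at the single 2 µM test dose, taken to imply half-maximal potency below 2 µM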;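 also: 0% = DMSO untreated growth and 100% = chloroquine plus artemisinin killed control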). The settings on record: P. falciparum Dd2 in RBCs, LDH growth readout, 72 h; at 2 µM; hits give high values.
A short description of test [2]: HepG2 cytotoxicity, primary screen, cytotoxicity control for P. falciparum antimalarial project, cell-based, ATP luminescence (AID 2303;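 active = inhibition above 50%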;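 also: 0% = DMSO wells and 100% = digitonin-killed cells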). The settings on record: HepG2 viability, 24-48 h, at 10 µM, hits give high values.
Test [3] has as its target L-lactate dehydrogenase (Plasmodium falciparum (isolate CDC / Honduras)) (UniProt Q27743). Description: PfLDH activity inhibition – cell lysate, 3D7 strain, counter-screen for P. falciparum growth inhibition project (AID 2304).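 Also: 0% = vehicle and 100% = reference inhibitor.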 The settings on record: P. falciparum 3D7 crude extract, LDH APAD/NBT absorbance; at 2 µM; hits give high values. On the technique in general: A counterscreen serves to expose hits that act by an unwanted route or on another target.

The nature of test [4]: inhibition of 3D7 malaria parasite growth – strain 3D7 (AID 2306).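 Also: 0% = DMSO wells and 100% = chloroquine plus artemisinin control wells.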 The settings on record: P. falciparum 3D7 erythrocytic growth, LDH absorbance, 72 h; at 2 µM; hits give high values.
For test [5], the target named is Calcium-dependent protein kinase 1 (Plasmodium falciparum (isolate 3D7)) (UniProt P62344). The test can be described thus: PfCDPK1 kinase inhibitors, biochemical, TCAMS library (AID 1159585; cut-off not given, nearly all actives have IC50 up to about 0.98 µM;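 also: inhibitors leave more ATP so luminescence rises with inhibition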). Conditions: recombinant PfCDPK1, Kinase-Glo ATP depletion luminescence. Background: Kinase-Glo measures the ATP left after a reaction by luminescence.
The target in test [6] is Plasmodium falciparum protein kinase 6 (PK6, PF3D7_1337100) (UniProt Q8IDW1). Description: PfPK6 kinase inhibitors, biochemical, TCAMS library (AID 1159586). Conditions: recombinant PfPK6, Kinase-Glo ATP depletion luminescence.
Test [7] has as its target Protein kinase 7 (PK7), Plasmodium falciparum 3D7 (PF3D7_0213400) (UniProt Q7YTF7). The test can be described thus: inhibition of Plasmodium PK7 catalytic activity – biochemical, TCAMS antimalarial set, Kinase-Glo luminescence (AID 1159587). The settings on record: recombinant PfPK7, Kinase-Glo ATP depletion luminescence.
For test [8], the target named is Calcium-dependent protein kinase 4 (Plasmodium falciparum (isolate 3D7)) (UniProt Q8IBS5). Description: PfCDPK4 kinase inhibitors, biochemical, TCAMS library (AID 1159588; cut-off not given, nearly all actives have IC50 up to about 0.91 µM). The settings on record: recombinant PfCDPK4, Kinase-Glo ATP depletion luminescence.

Molecules are shown by their SMILES. A number with no mark means an inactive call. For some of these results: Results with a measured potency or affinity are listed apart. Active and inactive are the calls of the source. Unless noted, no rule for the calls is given here.

Sequence of Plasmodium falciparum protein kinase 6 (PK6, PF3D7_1337100) (Q8IDW1 1-305): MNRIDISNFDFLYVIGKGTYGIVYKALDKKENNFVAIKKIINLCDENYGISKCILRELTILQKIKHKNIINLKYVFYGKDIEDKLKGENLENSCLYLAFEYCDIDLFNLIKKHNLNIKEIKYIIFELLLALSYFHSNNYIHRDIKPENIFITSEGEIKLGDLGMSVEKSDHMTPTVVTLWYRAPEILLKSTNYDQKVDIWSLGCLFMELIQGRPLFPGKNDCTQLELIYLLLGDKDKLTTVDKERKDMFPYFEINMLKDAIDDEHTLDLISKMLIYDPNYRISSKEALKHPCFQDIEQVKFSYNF
Sequence of Protein kinase 7 (PK7), Plasmodium falciparum 3D7 (PF3D7_0213400) (Q7YTF7 1-343): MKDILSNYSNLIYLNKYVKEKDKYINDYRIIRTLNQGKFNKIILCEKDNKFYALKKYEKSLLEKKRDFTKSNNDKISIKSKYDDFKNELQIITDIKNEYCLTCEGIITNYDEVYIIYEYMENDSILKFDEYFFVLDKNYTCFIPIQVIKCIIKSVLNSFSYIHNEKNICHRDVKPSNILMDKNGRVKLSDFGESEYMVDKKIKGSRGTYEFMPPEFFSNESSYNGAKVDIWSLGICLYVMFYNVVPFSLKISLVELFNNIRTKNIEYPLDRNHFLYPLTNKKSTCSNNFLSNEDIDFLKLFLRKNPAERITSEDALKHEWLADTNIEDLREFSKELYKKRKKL
Sequence of L-lactate dehydrogenase (Plasmodium falciparum (isolate CDC / Honduras)) (Q27743 whole entry, looked up): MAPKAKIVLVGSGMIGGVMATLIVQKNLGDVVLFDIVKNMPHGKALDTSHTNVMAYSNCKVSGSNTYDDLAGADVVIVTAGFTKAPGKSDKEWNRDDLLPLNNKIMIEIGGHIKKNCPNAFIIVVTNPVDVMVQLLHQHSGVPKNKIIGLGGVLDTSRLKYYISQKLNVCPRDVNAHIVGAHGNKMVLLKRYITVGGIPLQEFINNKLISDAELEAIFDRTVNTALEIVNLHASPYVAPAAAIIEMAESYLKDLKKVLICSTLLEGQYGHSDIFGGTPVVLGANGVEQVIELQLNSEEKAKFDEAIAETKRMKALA
Sequence of Calcium-dependent protein kinase 4 (Plasmodium falciparum (isolate 3D7)) (Q8IBS5 whole entry, looked up): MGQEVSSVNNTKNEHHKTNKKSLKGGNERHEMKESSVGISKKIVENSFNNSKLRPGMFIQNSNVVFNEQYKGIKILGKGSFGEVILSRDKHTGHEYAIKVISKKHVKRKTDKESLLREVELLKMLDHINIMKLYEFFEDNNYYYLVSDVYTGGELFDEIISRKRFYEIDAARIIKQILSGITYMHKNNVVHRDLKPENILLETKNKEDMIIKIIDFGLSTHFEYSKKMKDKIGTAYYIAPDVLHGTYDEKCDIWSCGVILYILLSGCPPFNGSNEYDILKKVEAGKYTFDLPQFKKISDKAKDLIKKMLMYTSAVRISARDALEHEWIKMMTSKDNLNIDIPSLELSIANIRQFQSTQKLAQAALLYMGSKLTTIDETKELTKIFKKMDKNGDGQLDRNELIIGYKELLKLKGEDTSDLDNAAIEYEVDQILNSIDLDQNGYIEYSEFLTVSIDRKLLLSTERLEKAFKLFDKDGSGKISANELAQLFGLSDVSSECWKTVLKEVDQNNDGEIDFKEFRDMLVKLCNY
Sequence of Calcium-dependent protein kinase 1 (Plasmodium falciparum (isolate 3D7)) (P62344 whole entry, looked up): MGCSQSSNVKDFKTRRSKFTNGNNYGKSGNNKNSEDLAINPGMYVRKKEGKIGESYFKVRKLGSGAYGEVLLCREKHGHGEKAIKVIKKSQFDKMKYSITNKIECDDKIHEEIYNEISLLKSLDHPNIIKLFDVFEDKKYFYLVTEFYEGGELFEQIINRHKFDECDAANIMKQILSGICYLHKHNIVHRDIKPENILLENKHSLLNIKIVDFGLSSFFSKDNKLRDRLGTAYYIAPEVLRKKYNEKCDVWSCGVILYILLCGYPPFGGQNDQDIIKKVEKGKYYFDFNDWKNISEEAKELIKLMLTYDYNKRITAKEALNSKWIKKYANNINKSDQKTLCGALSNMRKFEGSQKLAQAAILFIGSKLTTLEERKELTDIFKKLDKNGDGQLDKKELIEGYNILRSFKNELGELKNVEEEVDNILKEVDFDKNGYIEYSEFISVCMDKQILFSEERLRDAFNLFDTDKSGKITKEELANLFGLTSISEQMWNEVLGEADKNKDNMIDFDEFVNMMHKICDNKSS

For orientation: inhibition means the drop in the measured response relative to a control, in per cent. Consider `Cc1nccn1Cc1cc(C(C)(C)C)c(O)c(C(C)(C)C)c1`, for which the growth inhibition in test [1] is -4%; in test [4], 99% (active). For the same compound, the inhibition is 8% in test [2] and -5% in test [3]. Also, the outcome in test [5], in test [6], in test [7] and in test [8] was inactive.

For the compound `COc1ccc(C[C@@H](N)C(=O)N[C@H]2[C@@H](O)[C@H](n3cnc4c(N(C)C)ncnc43)O[C@@H]2CO)cc1`, the growth inhibition in test [1] is 100% (active); in test [4], 101% (active). Moreover, the inhibition was 99% (active) in test [2] and 0% in test [3]. Also, the result in test [5], in test [6], in test [7] and in test [8] was inactive.

For the compound `COc1cc2nc(N3CCC(CNC(=O)c4ccc(-c5ccc(Cl)cc5)cc4)CC3)nc(N)c2cc1OC`, the growth inhibition in test [1] was 101% (active); in test [4] it was 100% (active). The values for the inhibition in test [2] and in test [3] were 99% (active) and 8%, respectively. The outcome in test [5], in test [6], in test [7] and in test [8] was inactive.

Consider `CCCCOC(=O)C1=C(C)NC2=C(C(=O)CCC2)C1c1ccc(OC)c(Br)c1` (stereo not given), for which the growth inhibition was 87% (active) in test [1] and 93% (active) in test [4]. In addition, the inhibition is 5% in test [2] and -4% in test [3]. Also, the result in test [5], in test [6], in test [7] and in test [8] was inactive.

Take `CC(C)[C@H]1C(=O)N(S(C)(=O)=O)[C@H]2CCN(C(=O)c3ccc(CN4CCCCC4)c([N+](=O)[O-])c3)[C@H]12`: the growth inhibition in test [1] and in test [4] was 100% (active) throughout. The inhibition in test [2] is 10%; in test [3], 3%. Also, the outcome in test [5], in test [6], in test [7] and in test [8] was inactive.

As to `Cn1nc(C(F)(F)F)cc1-c1ccc(C(=O)Nc2ccc3c(c2)CNCC3(C)C)s1`, the growth inhibition was 36% in test [1] and 88% (active) in test [4]. In addition, the inhibition was 10% in test [2] and -1% in test [3]. Further, the outcome in test [5], in test [6], in test [7] and in test [8] was inactive.

Consider `O=[N+]([O-])c1ccc2ncnc(Nc3ccc(F)c(Cl)c3)c2c1`, for which the growth inhibition in test [1] was 65% (active); in test [4], 100% (active). Also, the inhibition is -1% in test [2] and 0% in test [3]. In addition, the outcome in test [5], in test [6], in test [7] and in test [8] was inactive.

With `COc1ccc(F)cc1-c1cccc(CNC2CCN(CC3Cn4c(=O)ccc5ccc(F)c3c54)CC2)c1` (stereo not given), the growth inhibition in test [1] was 27%; in test [4] it was 100% (active). The inhibition was 46% in test [2] and 1% in test [3]. Moreover, the result in test [5], in test [6], in test [7] and in test [8] was inactive.

For `CCCC(C)NC(=O)/C=C/c1ccccc1-c1cccc(OC)c1` (stereo not given), the figures for the growth inhibition in test [1] and in test [4] were 59% (active) and 87% (active), respectively. The inhibition in test [2] was 0%; in test [3], 3%. The outcome in test [5], in test [6], in test [7] and in test [8] was inactive.

`O=C(Nc1cccc(N2CCC(NCCCc3ccncc3)CC2)c1)c1cccc(C(F)(F)F)c1`: the values for the growth inhibition in test [1] and in test [4] were 50% (active) and 96% (active), respectively. Besides, the inhibition was 11% in test [2] and 4% in test [3]. Moreover, the outcome in test [5], in test [6], in test [7] and in test [8] was inactive.

With `COc1ccc(NC(=O)c2ccc(OCCCCCCCOc3ccc(C(=O)Nc4ccc(OC)c(N5CCN(C)CC5)c4)cc3)cc2)cc1N1CCN(C)CC1`, the growth inhibition in test [1] was 91% (active); in test [4], 96% (active). Moreover, the inhibition is 98% (active) in test [2] and -5% in test [3]. The result in test [5], in test [6], in test [7] and in test [8] was inactive.

Consider `Cc1cc(Nc2cccc(C(F)(F)F)c2)nc(Nc2cccc(C(F)(F)F)c2)n1`, for which the growth inhibition was 73% (active) in test [1] and 100% (active) in test [4]. Also, the inhibition in test [2] is -1%; in test [3], -3%. Moreover, the result in test [5], in test [6], in test [7] and in test [8] was inactive.

For the compound `CN1c2ccc([N+](=O)[O-])cc2C(C)(C)C12C=Cc1cc(Br)cc([N+](=O)[O-])c1O2` (stereo not given), the growth inhibition in test [1] is 99% (active); in test [4], 101% (active). The inhibition was -8% in test [2] and 1% in test [3]. In addition, the result in test [5], in test [6], in test [7] and in test [8] was inactive.

For `Nc1c(Cl)cc(C(O)CNCCCCCCCCCc2ccccn2)cc1Cl` (stereo not given), the growth inhibition in test [1] is 83% (active); in test [4], 98% (active). Moreover, the inhibition is 9% in test [2] and 2% in test [3]. The result in test [5], in test [6], in test [7] and in test [8] was inactive.

Take `CN(C)C(=O)c1cc(CNCc2ccccc2)ccc1-c1cccc(CNCc2ccc(-c3ccccc3)cc2)c1`: the growth inhibition in test [1] is 12%; in test [4] it was 90% (active). For the same compound, the inhibition is 27% in test [2] and -3% in test [3]. In addition, the outcome in test [5], in test [6], in test [7] and in test [8] was inactive.

As for `c1ccc(-c2ccc3c(Nc4ccc5[nH]ncc5c4)ccnc3c2)nc1`, the figures for the growth inhibition in test [1] and in test [4] were 99% (active) and 100% (active), respectively. For the same compound, the inhibition in test [2] is 99% (active); in test [3], 4%. Further, the outcome in test [5], in test [6], in test [7] and in test [8] was inactive.

`COc1ccccc1NC(=O)NC1CCN(CCCCCNC(=O)/C=C/c2ccc(Cl)c(Cl)c2)CC1`: the growth inhibition was 15% in test [1] and 100% (active) in test [4]. Moreover, the results for the inhibition in test [2] and in test [3] were 4% and -1%, respectively. Besides, the outcome in test [5], in test [6], in test [7] and in test [8] was inactive.

Take `Cc1cc(CNCC(CCNc2cc(=O)c3ccccc3[nH]2)NCc2cc(Br)cc(Br)c2)oc1C` (stereo not given): the growth inhibition in test [1] is 85% (active); in test [4], 98% (active). In addition, the inhibition in test [2] was 4%; in test [3], 2%. Also, the outcome in test [5], in test [6], in test [7] and in test [8] was inactive.

As for `Nc1cccc(CNCc2cccc(-c3csc(-c4nc5ccccc5[nH]4)c3)c2)c1`, the growth inhibition in test [1] is 63% (active); in test [4] it was 102% (active). For the same compound, the inhibition in test [2] is 13%; in test [3], 4%. The result in test [5], in test [6], in test [7] and in test [8] was inactive.

Take `COc1ccc(C(O)CNC(C)CCc2ccc(F)cc2)cc1C(F)(F)F` (stereo not given): the growth inhibition in test [1] is 98% (active); in test [4], 99% (active). In addition, the inhibition was 92% (active) in test [2] and 3% in test [3]. Further, the result in test [5], in test [6], in test [7] and in test [8] was inactive.
